Source: PubChem BioAssay
SMARCA2 act – increases SMARCA2 function in MMTV reporter cells; 370,000 compounds, 1% hits; activation, % at 9.1 µM; MG213 cells, MMTV-luciferase reporter, dexamethasone, overnight; in the data active means activation above about 7.8%;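 further: 0% = vehicle wells and 100% = reference activator wells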
proKLK7 act – activators of human kallikrein-7 zymogen | P49862 | purified proKLK7, EDANS-DABCYL substrate fluorescence; 100% is mature enzyme control, 0% vehicle | activation, % at 7 µM | 370,000 compounds, 0.9% hits | AID 652039;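 active means activation above the mean of all tested compounds plus 3 SD, computed per campaign excluding outliers beyond control limits, cut at about 13% in these data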
Target sequence (P49862 whole entry, looked up): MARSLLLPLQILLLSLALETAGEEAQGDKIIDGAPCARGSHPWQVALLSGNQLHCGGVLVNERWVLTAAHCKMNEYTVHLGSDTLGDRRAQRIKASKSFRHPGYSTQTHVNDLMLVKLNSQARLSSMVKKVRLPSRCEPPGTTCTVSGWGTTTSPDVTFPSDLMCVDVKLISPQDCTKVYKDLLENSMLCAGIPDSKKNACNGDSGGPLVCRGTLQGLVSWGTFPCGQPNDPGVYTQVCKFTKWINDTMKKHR
MsrA inh – bovine MsrA inhibition | inhibition, % at 15.5 µM | 360,000 compounds, 0.75% hits | purified bovine MsrA, absorbance read-out; in the data active means inhibition above about 4.5%;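 further: 0% = vehicle wells with enzyme and 100% = reference inhibitor wells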
MsrA act – activates bovine MsrA enzyme; purified bovine MsrA, absorbance read-out; activation, % at 10.6 µM; 360,000 compounds, 0.3% hits; in the data active means activation above about 7.5%;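 further: 0% = vehicle and 100% = reference activator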
SMARCA2 act conf – confirmation of SMARCA2 (BRM) function activators; shares compounds with SMARCA2 act; MG213 cells, MMTV-luciferase with dexamethasone, luminescence, overnight; MG213 cells expressing E1A, Rb sequestered; DMSO wells 0%, reference activator 100%; activation, % at 9.1 µM; 3,500 compounds, 30% hits;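 active means activation above its plate's cutoff, the mean activation of tested wells plus 3 SD, cut at about 7.9% in these data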
VP16 Luc act – GAL4-VP16 reporter activation counter-screen; shares compounds with SMARCA2 act; HEK293 GAL4-VP16 pG5luc reporter, luciferase luminescence; scaled: DMSO wells 0%, SAHA wells 100%; activation, % at 9.1 µM; 3,500 compounds, 41% hits; AID 686939;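 active means activation above the solvent-only control well mean plus 3 SD, averaged across control plates, cut at about 5.2% in these data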
The depositor's hits bear a star; / = no result given. Sampled rows, rich in hits. Any-hit rate of the full collection: about 2.8%.

SMILES	SMARCA2 act	proKLK7 act	MsrA inh	MsrA act	SMARCA2 act conf	VP16 Luc act
COc1cccc(CN2C(=O)c3ccccc3S2(=O)=O)c1	-4.6	-0.4	0.0	-7.5	/	/
CC(=O)c1c(C)nc(-c2ccc(Cl)cc2)nc1N	10.4*	0.0	0.4	1.1	2.9	10.7*
Oc1csc(Cc2nc(-c3ccccc3F)cs2)n1	10.4*	-0.9	0.9	-3.0	16.6*	7.0*
CCOc1ccc(S(=O)(=O)N2CCC(C(=O)Nc3ccccc3N3CCCC3)CC2)cc1	-1.1	0.2	-0.6	0.1	/	/
Cn1cccc1[C@]1(O)C(=O)Nc2ccc(F)cc21	-2.2	-0.3	/	/	/	/
Cc1[nH]c2ccccc2c1/C=N/Nc1nc2ccccc2[nH]1	21.3*	-1.6	2.6	-5.9	9.2*	4.9
CC(=O)NC1C(=O)N=C(SCC(=O)Nc2c(C)cccc2C)NC1=O (stereo not given)	-0.9	0.2	1.4	-0.7	/	/
C=CCN(C(=O)c1ccc2c(c1)nnn2C)c1ccccc1	-1.3	0.2	-0.7	-0.6	/	/
O=C(CSc1nnc(Cc2cc(=O)[nH]c(=O)[nH]2)n1-c1ccccc1)N1CCCCC1	-0.1	0.7	0.5	-1.0	/	/
Cc1ccc2nc(NC(=O)c3ccc(Cl)s3)sc2c1	2.3	-0.2	1.1	-2.5	/	/
CC(NC(=O)C1CCN(CCOc2ccc(Cl)cc2)CC1)c1cccc2ccccc12 (stereo not given)	-4.1	0.7	-0.6	1.3	/	/
Cc1ccc(S(=O)(=O)/N=C(/c2ccccc2)N2CCOCC2)cc1	8.2*	0.5	0.9	-3.0	-2.1	0.8
C[C@H]1/C=C/CC(=O)N[C@@H](c2ccccc2)[C@@H](C)/C=C/CC(=O)N[C@H]1c1ccccc1	-0.5	0.0	/	/	/	/
CCCN(/C=N/c1sc2c(c1C#N)CCCCC2)CCC	15.4*	0.9	0.6	-12.2	0.4	2.4
CC1CCCC(NC(=O)COC(=O)c2ccccc2[N+](=O)[O-])C1C (stereo not given)	2.4	-0.1	0.2	-9.9	/	/
CC(C)(C)NC(=O)CN(C(=O)CCC(=O)Nc1nccs1)c1ccccc1F	-1.9	-0.8	0.1	-2.9	/	/
COc1cccc(/C=N/N=C(\N)c2nonc2N)c1O	8.6*	0.3	1.8	-2.6	6.6	12.2*
Cc1cccc(CN2C(=O)N/C(=C/c3ccc(C)s3)C2=O)c1	1.6	-0.4	0.2	-1.8	/	/
COc1ccc(N2CCN(C(=O)CN(C)S(=O)(=O)c3cnc[nH]3)CC2)cc1	10.1*	-0.4	-1.1	-3.6	-3.5	0.0
O=C1CN(C(=S)NC(=O)c2ccc(-c3ccccc3)cc2)CCN1	10.4*	-0.8	1.1	-2.6	7.0	3.6
Cc1cc2oc(=O)cc(CN3CCOCC3)c2cc1C(C)C	-1.5	-0.8	0.4	-1.4	/	/
CN(C)Cc1c(O)ccc2c(=O)c(-c3ccccc3)c(C(F)(F)F)oc12	-0.7	5.2	2.8	-2.7	/	/
Nc1nonc1-n1nnc(C(=O)N/N=C/c2ccccc2Br)c1CN1CCCC1	-3.5	0.1	0.0	2.1	/	/
COc1cccc(-c2nc(CN3CCN(C(=O)c4ccco4)CC3)c(C)o2)c1OC	-3.2	0.1	2.2	2.2	/	/
O=c1c(-c2ccc(O)cc2)coc2cc(O)cc(O)c12	9.0*	0.3	2.8	-3.5	13.7*	10.6*
CC(=O)NC(=S)Nc1ccc(-c2nc3ccc(C)cc3s2)cc1	17.5*	0.2	0.6	-2.7	4.5	9.2*
CCOc1nc(-c2ccccc2)c2cc(C)ccc2n1	-1.3	-4.3	-0.1	-2.4	/	/
CCc1cc2c(=O)c(-c3ccc4c(c3)OCCO4)coc2cc1OS(C)(=O)=O	2.5	-1.0	-0.3	-9.8	/	/
COCCN(C(=O)c1ccccc1OC1CCN(S(C)(=O)=O)CC1)C(C)C	8.1*	0.3	-0.1	-3.8	-0.4	1.0
Cc1ccc(NC(=O)C2CCN(S(=O)(=O)c3ccc(C(C)(C)C)cc3)CC2)cc1S(=O)(=O)N1CCOCC1	8.4*	0.0	-0.2	-1.4	-6.8	0.2
